# Source: PubChem BioAssay (NCATS)
# Inconclusive results are not listed. Where a call stands in place of a potency, no number is given. Active and inactive are the calls of the source. Unless noted, calls come from the whole dose curve; as a rule, active = well fitted curve in the direction sought with a large enough effect; inconclusive = small, poorly fitted or top-dose-only effect, or another doubt; inactive = no such curve, though single readings can be large; an effect the other way counts as inactive or inconclusive.
# Assays:
# [1] = Vero cells viability qHTS for Zika virus inhibitors (AID 1347167); conditions: cytotoxicity counter-screen (Zika); series mostly up to 45.9 µM
# Procedure, shortened: (§1)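 qHTS titration; 24-48 h compound exposure, 37 degrees C/5% CO2; DMEM, 4% FBS; CellTiter Glo ATP luminescence.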
# [2] = HepG2 cells viability qHTS for Zika virus inhibitors (AID 1347168); conditions: Zika counter-screen; series mostly up to 45.9 µM
# Procedure, shortened: as §1
# [3] = qHTS assay to identify inhibitors of the type 1 interferon - major histocompatibility complex class I in skeletal muscle: Counter screen cell viability and HiBit confirmation (AID 1347412); conditions: iHSKM muscle cells + IFN-b, HiBiT or CellTiter-Glo, 24 h; HiBiT; at 45.9 µM (top of the series); note: nearly all actives have a fitted effect of over 60% in size
# Procedure, shortened: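 Myoblasts (C25cl48, HLA-B HiBiT) seeded in medium without dexamethasone, IFN-b 4 ng/ml added except unstimulated columns; 1 hr later compounds pinned (12-pt 1:3, top 46 uM final). Incubated 24 hrs, lysed 10 min, luminescence measured.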
# [4] = NCATS anti-infectives library activity on HEK293 viability as a counter-qHTS vs the C. elegans viability qHTS (AID 1745854); conditions: HEK293 viability counter-screen; series mostly up to 41.8 µM
# Procedure, shortened: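 Cytotoxicity counter-screen to a worm viability qHTS: CellTiter-Glo luminescence read 10 min after reagent addition. Compounds (final up to 41.7 uM, a 1:5 dilution series) incubated 24 hr at 37C with 1,500 HEK293 cells per well; digitonin control.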
# [5] = target: Calcium and integrin-binding protein 1 (Homo sapiens) (UniProt Q99828); assay: Primary qHTS for Identification of Calcium Integrin Binding Protein 1 (CIB1) Competitor (AID 1508620); conditions: CIB1-GST / FITC-alphaIIb peptide fluorescence polarization; series mostly up to 114 µM;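 note: GST tagged CIB1 binding a fluorescein labelled alphaIIb integrin peptide tracer; top concentration of the series differs between compounds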
# Sequence of Calcium and integrin-binding protein 1 (Homo sapiens) (Q99828 whole entry, looked up): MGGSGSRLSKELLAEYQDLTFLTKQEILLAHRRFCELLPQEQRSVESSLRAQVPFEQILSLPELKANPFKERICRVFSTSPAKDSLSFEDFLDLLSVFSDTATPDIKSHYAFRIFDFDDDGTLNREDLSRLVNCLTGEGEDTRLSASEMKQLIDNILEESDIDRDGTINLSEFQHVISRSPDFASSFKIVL
# Procedure, shortened: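 Fluorescence polarization competition: GST-tagged CIB1 (1 uM final) preincubated with compound 15 min at room temperature, then FITC-labelled alphaIIb peptide (100 nM final) added. After 15 min at room temperature, polarization read at Ex 480/Em 540.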
# [6] = target: Phospholipid hydroperoxide glutathione peroxidase GPX4 (Homo sapiens) (UniProt P36969); assay: Primary qHTS Assay for Inhibitors of Recombinant Selenoprotein Glutathione Peroxidase 4 (GPX4) (AID 1845192); conditions: recombinant GPX4, GR-coupled NADPH fluorescence, 15 min; series mostly up to 50 µM; note: nearly all actives have a fitted effect of over 65% in size
# Sequence of Phospholipid hydroperoxide glutathione peroxidase GPX4 (Homo sapiens) (P36969 whole entry, looked up): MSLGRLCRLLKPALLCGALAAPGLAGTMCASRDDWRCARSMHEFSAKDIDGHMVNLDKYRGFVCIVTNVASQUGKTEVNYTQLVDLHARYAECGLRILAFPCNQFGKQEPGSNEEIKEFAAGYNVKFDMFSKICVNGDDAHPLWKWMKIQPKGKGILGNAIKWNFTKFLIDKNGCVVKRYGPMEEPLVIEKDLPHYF
# Procedure, shortened: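 Steps: GPX4 plus compound, 30 min RT; add GR/GSH/NADPH master mix; start with cumene hydroperoxide; read 340/450 nm fluorescence at 0 and 15 min. Finals were 200 nM GPX4, 1 mM GSH, 0.5 mM CHP, 0.5 mM NADPH, 100 nM GR.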
# [7] = target: Luciferin 4-monooxygenase (Photinus pyralis) (UniProt P08659); assay: Primary firefly luciferase (FLuc) qHTS assay for identification of artifact compounds. (AID 1845220); conditions: purified firefly luciferase, luminescence, 5 min; series mostly up to 54.1 µM; note: nearly all actives have a fitted effect of over 60% in size
# Procedure, shortened: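 Titrated compounds were incubated 15 min at RT, protected from light, with luciferin and ATP at 10 uM; reaction started with 10 nM FLuc, luminescence imaged at 5 min, and concentration-response fitted by Hill equation.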
# [8] = Primary fluorescence-based thiol-reactive (MSTI) qHTS assay for identification of artifact compounds. (AID 1845221); conditions: MSTI thiol-reactivity probe, 1 h; series mostly up to 53.8 µM;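 note: thiol-reactive compounds lower the probe fluorescence signal; nearly all actives have a fitted effect of over 65% in size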
# Procedure, shortened: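 First, 4 uM MSTI in 2% DMSO/PBS pH 7.4 was dispensed; next, compounds were added; then plates sat 1 h at room temperature without light. Finally, emission at 598 nm was recorded.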
# [9] = system: Nanoluciferase (engineered Oplophorus gracilirostris luciferase); assay: Primary Nanoluciferase (NLuc) qHTS assay for identification of artifact compounds. (AID 1845222); conditions: NLuc-conditioned medium, Nano-Glo luminescence, 5 min; series mostly up to 54.1 µM;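 note: NLuc secreted into diluted conditioned medium of S16 cells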
# Procedure, shortened: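 qHTS format, against NLuc in S16 cell-conditioned medium. Nano-Glo substrate 1:100 was added after 15 min at room temperature. Luminescence was taken after a further 5 min.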
# [10] = Primary redox qHTS assay for identification of artifact compounds. (AID 1845223); conditions: Amplex Red/HRP redox cycling with DTT, fluorescence; series mostly up to 53.8 µM
# Procedure, shortened: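 Redox-cycling detection via DTT (250 uM final) oxidation coupled to Amplex Red (25 uM)/HRP (250 mU/mL) in HBSS. 15 min preincubation plus 30 min after DTT, room temperature. Ex/Em 525/598 nm; 4-parameter Hill fit against DMSO and 10 uM DA3003.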
# [11] = target: Rap guanine nucleotide exchange factor 3 (Homo sapiens) (UniProt O95398); assay: Counterscreen qHTS for antagonist of cAMP-regulated guanine nucleotide exchange factor 3 (EPAC1) (AID 1645888); conditions: Rap1B-BODIPY-GDP nucleotide exchange, fluorescence; series mostly up to 154 µM;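 note: fluorescence loss as bound BODIPY-GDP is released from Rap1B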
# Sequence of Rap guanine nucleotide exchange factor 3 (Homo sapiens) (O95398 whole entry, looked up): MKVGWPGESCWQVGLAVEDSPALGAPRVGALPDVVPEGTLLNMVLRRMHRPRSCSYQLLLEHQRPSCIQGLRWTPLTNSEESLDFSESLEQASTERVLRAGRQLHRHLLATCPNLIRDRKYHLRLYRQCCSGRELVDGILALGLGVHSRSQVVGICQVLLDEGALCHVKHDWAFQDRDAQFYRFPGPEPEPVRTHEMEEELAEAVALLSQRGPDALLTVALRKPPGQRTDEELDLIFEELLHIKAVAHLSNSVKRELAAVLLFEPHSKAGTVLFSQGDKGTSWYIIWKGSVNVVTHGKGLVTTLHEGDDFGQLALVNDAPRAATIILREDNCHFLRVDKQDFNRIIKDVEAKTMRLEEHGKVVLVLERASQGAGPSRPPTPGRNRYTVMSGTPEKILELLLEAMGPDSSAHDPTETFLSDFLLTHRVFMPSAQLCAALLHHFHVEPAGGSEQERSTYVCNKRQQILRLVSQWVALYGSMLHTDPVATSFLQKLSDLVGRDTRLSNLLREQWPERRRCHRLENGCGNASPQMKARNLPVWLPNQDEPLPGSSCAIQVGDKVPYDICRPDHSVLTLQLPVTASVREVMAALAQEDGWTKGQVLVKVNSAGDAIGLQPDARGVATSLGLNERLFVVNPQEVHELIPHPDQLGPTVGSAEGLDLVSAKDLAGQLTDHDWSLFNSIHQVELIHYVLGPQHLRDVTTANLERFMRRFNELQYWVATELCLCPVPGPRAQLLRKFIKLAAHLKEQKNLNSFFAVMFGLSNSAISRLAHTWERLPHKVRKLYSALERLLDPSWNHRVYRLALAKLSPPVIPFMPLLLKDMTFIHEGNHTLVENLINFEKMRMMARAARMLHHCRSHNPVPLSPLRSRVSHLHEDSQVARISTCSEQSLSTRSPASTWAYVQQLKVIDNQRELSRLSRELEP
# Procedure, shortened: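 Rap1B–BODIPY-GDP (250 nM) with 50 uM GDP; compounds pin-transferred to 9.74 nM–152 uM final (activator) or from 7.32 nM upwards (inhibitor). Fluorescence Ex/Em 480/540 nm read at 5 and 30 min, then after adding cAMP or buffer, at room temperature.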
# [12] = qHTS profiling for inhibitors of Plasmodium falciparum (3D7) proliferation (AID 743322; call rule not given here;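 note: infected erythrocytes exposed to compound for 72 h before lysis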); conditions: P. falciparum 3D7 proliferation; at 28.7 µM (top of the series)
# Procedure, shortened: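 Parasite DNA was quantified by SYBR Green I fluorescence (ex 485, em 535 nm) after overnight lysis in saponin/Triton buffer at room temperature. Cultures at 0.3% parasitemia and 2.5% hematocrit were first exposed to compound for 72 h at 37 C; signals were normalised to artemisinin (0.29 uM) and vehicle wells.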
# [13] = qHTS profiling for inhibitors of Plasmodium falciparum (DD2) proliferation (AID 743323; call rule not given here); conditions: lower = more inhibition; at 28.7 µM (top of the series)
# Procedure, shortened: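 Parasite DNA quantified by SYBR Green fluorescence (ex 485, em 535 nm) after saponin/Triton lysis and overnight dark incubation. Cultures: 0.3% parasitemia, 2.5% hematocrit, 72 h, 37 C; data scaled between DMSO and 0.29 uM artemisinin.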
# [14] = qHTS profiling for inhibitors of Plasmodium falciparum (HB3) proliferation (AID 743324); conditions: Plasmodium falciparum HB3 blood-stage proliferation; at 28.7 µM (top of the series)
# Procedure, shortened: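 SYBR Green fluorescence (485 ex/535 em) of lysed cultures, incubated overnight at room temperature in the dark, quantifies parasite DNA. Infected erythrocytes at 0.3% parasitemia and 2.5% hematocrit were exposed 72 h; values normalized to DMSO and 0.29 uM artemisinin controls.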
# [15] = target: DNA repair nuclease/redox regulator APEX1 (Homo sapiens) (UniProt P27695); assay: qHTS Validation Assay for Inhibitors of the Human Apurinic/apyrimidinic Endonuclease 1 (APE1) (AID 1705;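 note: TAMRA fluorescence gain over two minutes as APE1 cuts a quenched THF abasic duplex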); conditions: purified APE1 endonuclease activity, fluorescence, titration; series mostly up to 57.1 µM
# Sequence of DNA repair nuclease/redox regulator APEX1 (Homo sapiens) (P27695 whole entry, looked up): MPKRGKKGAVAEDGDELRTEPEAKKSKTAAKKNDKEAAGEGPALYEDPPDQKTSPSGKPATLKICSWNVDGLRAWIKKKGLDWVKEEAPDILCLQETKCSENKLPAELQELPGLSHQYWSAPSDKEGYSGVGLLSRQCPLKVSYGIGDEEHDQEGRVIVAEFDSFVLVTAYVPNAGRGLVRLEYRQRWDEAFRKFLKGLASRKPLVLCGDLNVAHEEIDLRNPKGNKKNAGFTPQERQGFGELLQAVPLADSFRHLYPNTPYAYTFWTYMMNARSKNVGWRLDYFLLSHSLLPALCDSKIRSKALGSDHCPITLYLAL
# Procedure, shortened: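 Endonuclease activity of human APE1 is followed as dequenching when the enzyme incises a tetrahydrofuran abasic site in a short duplex labelled 5'-TAMRA/3'-BHQ-2 (50 nM final), after 15 min enzyme–compound preincubation at room temperature.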
# [16] = Counterscreen for APE1 Inhibitors: Fluorescent Dye Displacement Validation Assay (AID 1707); conditions: fluorescent dye displacement from DNA; series mostly up to 57.1 µM
# Procedure, shortened: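 Counterscreen flags promiscuous DNA binders: compounds displacing ThO from duplex DNA (abasic THF site, 50 nM) reduce 540 nm emission (480 nm excitation). ThO 250 nM final; Tris-HCl pH 7.5 with NaCl, MgCl2 and Tween-20.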
# [17] = target: Endonuclease 4 (Escherichia coli (strain K12)) (UniProt P0A6C1); assay: Counterscreen for APE1 Inhibitors: qHTS Validation Assay for Inhibitors of Endonuclease IV (AID 1708); conditions: E. coli endonuclease IV, DNA cleavage fluorescence; series mostly up to 57.1 µM
# Procedure, shortened: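 Conditions: 2 nM enzyme, 50 nM TAMRA/BHQ-2 substrate, pH 7.5 Tris buffer with 2 mM MgCl2, RT. Compound preincubation 15 min; readout three fluorescence reads 60 s apart, third-minus-first.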
# [18] = qHTS for differential inhibitors of proliferation of Plasmodium falciparum line 7G8 (AID 1815); conditions: Plasmodium falciparum 7G8 proliferation inhibition; series mostly up to 28.7 µM;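 note: potency is the fitted concentration of half-maximal effect; parasite growth measured after three days of incubation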
# [19] = qHTS for differential inhibitors of proliferation of Plasmodium falciparum line W2 (AID 1883); conditions: Potency: Plasmodium falciparum W2 proliferation inhibition; series mostly up to 28.7 µM;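 note: potency is the fitted concentration of half-maximal effect; parasites grown with compound for 72 h before lysis and staining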
# [20] = qHTS profiling for inhibitors of Plasmodium falciparum proliferation (AID 504749); note: nearly all actives have a fitted effect of over 60% in size; conditions: P. falciparum in erythrocytes, SYBR Green DNA, 72 h, at 28.7 µM (top of the series)
# Procedure, shortened: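 Each compound contacts P. falciparum-infected red blood cells for 72 h at 37 C; lysis buffer (Tris, EDTA, saponin, Triton X, SYBR Green I) is added and fluorescence measured next morning; values normalized to controls.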
smiles,measurement,setting,value
C=CC(C)(C)c1[nH]c2ccccc2c1C1=C(O)C(=O)C(c2c[nH]c3c(CC=C(C)C)cccc23)=C(O)C1=O,Potency,[1],inactive
same,Potency,[2],inactive
C[C@@H](Nc1cc(F)cc(F)c1)c1cc(C(=O)N(C)C)cc2c(=O)cc(N3CCOCC3)oc12,"activity change, negative = inhibition",[3],-23.5% (inactive)
COc1c(O)cc2oc(-c3ccccc3)cc(=O)c2c1O,outcome,[4],inactive
O=C(CCCCCCC(=O)Nc1ccc(C2OC(CSc3nc(-c4ccccc4)c(-c4ccccc4)o3)CC(c3ccc(CO)cc3)O2)cc1)NO (stereo unspecified),outcome,[5],inactive
same,Potency,[6],inactive
same,Potency,[7],inactive
same,Potency,[8],inactive
same,Potency,[9],inactive
same,Potency,[10],inactive
CCCCCCc1cc2cc(-c3nnc(-c4cccc(Cl)c4)o3)c(=O)oc2cc1O,outcome,[11],inactive
OC[C@H]1OC([S-])[C@H](O)[C@@H](O)[C@H]1O.[Au+] (stereo partly specified),remaining parasite growth % (stronger effect = lower value),[12],86.3%
same,"activity, percent of control",[13],98.2%
same,"remaining proliferation (% of control), lower = more inhibition",[14],78.1%
COc1ccc2c(c1)c(CC(=O)N1CCOCC1)c(C)n2C(=O)c1ccc(Cl)cc1,Potency,[15],inactive
same,Potency,[16],inactive
same,Potency,[17],inactive
same,Potency,[18],10 µM (active)
same,Potency,[19],12.6 µM (active)
C/C=C1\C2C=C(C)CC1(N)c1ccc(=O)[nH]c1C2 (stereo unspecified),"activity, negative = inhibition",[20]; parasite line A,-3.71% (inactive)
same,"activity, negative = inhibition",[20]; parasite line B,0.727% (inactive)
